About 79,000 compounds went through this panel and 15% of them were active in at least one assay; those are over-represented in the sample as a whole. Values without a mark were called inactive. Active and inactive are the calls of the source. Cut-off read from the data, not from the text of the source: active = growth inhibition above about 70%; inactive = the rest.

Experiment [1] in a line: NCI Yeast Anticancer Drug Screen. Data for the rad50 strain (AID 155).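 Note: 0% = growth of vehicle-only cultures of the same strain.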 The settings on record: S. cerevisiae rad50 strain growth inhibition, active compounds read high. The essentials:
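A DNA repair-deficient yeast mutant serves as the test organism; compound-induced growth inhibition is calculated against vehicle-treated cells.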

A short description of experiment [2]: NCI Yeast Anticancer Drug Screen. Data for the mec2-1 strain (AID 157). The settings on record: S. cerevisiae mec2-1 strain, active compounds read high. The essentials:
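Each compound was tested on mec2-1 yeast, a strain altered in DNA damage repair or cell cycle control. Growth inhibition is reported relative to vehicle.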

The nature of experiment [3]: NCI Yeast Anticancer Drug Screen. Data for the sgs1 mgt1 strain (AID 161).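 Note: 0% = growth of cultures given vehicle only.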 The settings on record: S. cerevisiae sgs1 mgt1 strain, active compounds read high. Summed up: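 Test agents were incubated with a DNA-repair-mutant yeast strain. Growth was then read and compared against vehicle-treated controls.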
The nature of experiment [4]: NCI Yeast Anticancer Drug Screen. Data for the cln2 rad14 strain (AID 165).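 Note: 0% = growth equal to vehicle treated cultures.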 Particulars: S. cerevisiae cln2 rad14 strain, active compounds read high. The essentials: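 Test compounds were added to cln2 rad14 yeast cultures; inhibition of growth was then determined by comparison with vehicle treatment.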
The nature of experiment [5]: NCI Yeast Anticancer Drug Screen. Data for the bub3 strain (AID 167). Particulars: S. cerevisiae bub3 mutant strain, active compounds read high. The essentials:
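Inhibition values come from growth of compound-treated mutant yeast normalised to vehicle-treated controls.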

A short description of experiment [6]: NCI Yeast Anticancer Drug Screen. Data for the mlh1 rad18 strain (AID 175). The settings on record: S. cerevisiae mlh1 rad18 strain growth inhibition, active compounds read high. The essentials:
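Inhibition values reflect reduced growth of mutant yeast versus vehicle-treated controls following compound exposure; the mutations affect DNA damage repair.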

[7] abbreviates: at 5.0 µM (retest, dose inferred, filed as 0.5).
Setting [8] is: at 50.0 µM (retest, dose inferred, filed as 5.0).

With `CC(O)CCc1nc2ccccc2[nH]1` (stereo not given), the growth inhibition in experiment [1] (setting [7]) is 3%; in experiment [1] (setting [8]), -4%; in experiment [1] (at 50.0 µM), 17.3%; in experiment [2] (setting [7]) it was 2%; in experiment [2] (setting [8]), -3%; in experiment [2] (at 50.0 µM), 3.15%. For the same compound, the growth inhibition in experiment [3] (setting [7]) was -1%; in experiment [3] (setting [8]), 0%; in experiment [3] (at 50.0 µM), -1.3%; in experiment [4] (setting [7]), 2%; in experiment [4] (setting [8]), 27%; in experiment [4] (at 50.0 µM), 57.2%. Besides, the growth inhibition in experiment [5] (setting [7]) is 3%; in experiment [5] (setting [8]), 6%; in experiment [5] (at 50.0 µM), -6.65%; in experiment [6] (setting [7]) it was 0%; in experiment [6] (setting [8]), -8%; in experiment [6] (at 50.0 µM), 11.7%.

For the compound `COC1CC(OC(=O)c2ccccc2)C2OC(c3ccccc3)OCC2O1` (stereo not given), the growth inhibition in experiment [1] (setting [7]) was 3%; in experiment [1] (setting [8]), 26%; in experiment [1] (at 50.0 µM), 42.5%; in experiment [2] (setting [7]), 2%; in experiment [2] (setting [8]), 18%; in experiment [2] (at 50.0 µM) it was 8.35%. Also, the growth inhibition was 1% in experiment [3] (setting [7]); 44% in experiment [3] (setting [8]); 63.3% in experiment [3] (at 50.0 µM); 7% in experiment [4] (setting [7]); 39% in experiment [4] (setting [8]); -3.35% in experiment [4] (at 50.0 µM). The growth inhibition in experiment [5] (setting [7]) is 24%; in experiment [5] (setting [8]), 80% (active); in experiment [5] (at 50.0 µM), 15.2%; in experiment [6] (setting [7]) it was 6%; in experiment [6] (setting [8]) it was 36%; in experiment [6] (at 50.0 µM), 6.15%.

On to `Oc1ccc2ccccc2c1.[Cu+2]`, for which the growth inhibition was 1% in experiment [1] (setting [7]); 20% in experiment [1] (setting [8]); 98% (active) in experiment [1] (at 50.0 µM); -1% in experiment [2] (setting [7]); 12% in experiment [2] (setting [8]); 97.2% (active) in experiment [2] (at 50.0 µM). The growth inhibition in experiment [3] (setting [7]) was -2%; in experiment [3] (setting [8]), 6%; in experiment [3] (at 50.0 µM) it was 98.4% (active); in experiment [4] (setting [7]) it was -4%; in experiment [4] (setting [8]) it was 13%; in experiment [4] (at 50.0 µM) it was 83.2% (active). The growth inhibition was 2% in experiment [5] (setting [7]); 8% in experiment [5] (setting [8]); 94% (active) in experiment [5] (at 50.0 µM); 0% in experiment [6] (setting [7]); 33% in experiment [6] (setting [8]); 98% (active) in experiment [6] (at 50.0 µM).

Regarding `O=C(O)CN(CCN1CC(=O)OC(=O)C1)CCN1CC(=O)OC(=O)C1`, the growth inhibition is 4% in experiment [1] (setting [7]); 61% in experiment [1] (setting [8]); 89.9% (active) in experiment [1] (at 50.0 µM); -1% in experiment [2] (setting [7]); 49% in experiment [2] (setting [8]); 88.5% (active) in experiment [2] (at 50.0 µM). The growth inhibition is 8% in experiment [3] (setting [7]); 29% in experiment [3] (setting [8]); 86.5% (active) in experiment [3] (at 50.0 µM); -8% in experiment [4] (setting [7]); 46% in experiment [4] (setting [8]); 70.5% (active) in experiment [4] (at 50.0 µM). Besides, the growth inhibition in experiment [5] (setting [7]) was 4%; in experiment [5] (setting [8]) it was 88% (active); in experiment [5] (at 50.0 µM), 72.5% (active); in experiment [6] (setting [7]), 8%; in experiment [6] (setting [8]) it was 41%; in experiment [6] (at 50.0 µM), 84.3% (active).

In the case of `O=Nc1ccc(O)c(/C=N/O)c1`, the growth inhibition in experiment [1] (setting [7]) is 19%; in experiment [1] (setting [8]), 94% (active); in experiment [1] (at 50.0 µM), 87.3% (active); in experiment [2] (setting [7]), 11%; in experiment [2] (setting [8]) it was 96% (active); in experiment [2] (at 50.0 µM), 91% (active). For the same compound, the growth inhibition in experiment [3] (setting [7]) is 6%; in experiment [3] (setting [8]), 90% (active); in experiment [3] (at 50.0 µM), 92.1% (active); in experiment [4] (setting [7]), 24%; in experiment [4] (setting [8]), 95% (active); in experiment [4] (at 50.0 µM), 83.8% (active). Further, the growth inhibition in experiment [5] (setting [7]) was 1%; in experiment [5] (setting [8]), 99% (active); in experiment [5] (at 50.0 µM), 90% (active); in experiment [6] (setting [7]) it was 1%; in experiment [6] (setting [8]), 97% (active); in experiment [6] (at 50.0 µM), 88.9% (active).

Turning to `S=c1sc2ccccc2n1C=Nc1ccccc1`, the growth inhibition was -2% in experiment [1] (setting [7]); 83% (active) in experiment [1] (setting [8]); 98.9% (active) in experiment [1] (at 50.0 µM); -5% in experiment [2] (setting [7]); 97% (active) in experiment [2] (setting [8]); 98.8% (active) in experiment [2] (at 50.0 µM). Further, the growth inhibition was -1% in experiment [3] (setting [7]); 96% (active) in experiment [3] (setting [8]); 98.7% (active) in experiment [3] (at 50.0 µM); -8% in experiment [4] (setting [7]); 81% (active) in experiment [4] (setting [8]); 96.2% (active) in experiment [4] (at 50.0 µM). Further, the growth inhibition in experiment [5] (setting [7]) is -1%; in experiment [5] (setting [8]), 96% (active); in experiment [5] (at 50.0 µM), 99.1% (active); in experiment [6] (setting [7]) it was -2%; in experiment [6] (setting [8]), 79% (active); in experiment [6] (at 50.0 µM) it was 98.3% (active).

For `CCOP(=O)(CCC(=O)[C@@]1(O)CC[C@H]2[C@@H]3CCC4=CC(=O)CC[C@]4(C)[C@H]3CC[C@@]21C)OCC`, the growth inhibition in experiment [1] (setting [7]) was 0%; in experiment [1] (setting [8]), 2%; in experiment [1] (at 50.0 µM), 33.9%; in experiment [2] (setting [7]) it was 1%; in experiment [2] (setting [8]), 5%; in experiment [2] (at 50.0 µM) it was 5.55%. For the same compound, the growth inhibition in experiment [3] (setting [7]) is 3%; in experiment [3] (setting [8]), 16%; in experiment [3] (at 50.0 µM) it was 72.8% (active); in experiment [4] (setting [7]), -1%; in experiment [4] (setting [8]) it was 2%; in experiment [4] (at 50.0 µM), 59.4%. For the same compound, the growth inhibition in experiment [5] (setting [7]) was -2%; in experiment [5] (setting [8]), -3%; in experiment [5] (at 50.0 µM), 29.8%; in experiment [6] (setting [7]) it was -4%; in experiment [6] (setting [8]) it was 7%; in experiment [6] (at 50.0 µM) it was 39.1%.

For the compound `CN(C)c1nc(N(C)C)sc(=O)n1`, the growth inhibition is 0% in experiment [1] (setting [7]); 91% (active) in experiment [1] (setting [8]); 85% (active) in experiment [1] (at 50.0 µM); -4% in experiment [2] (setting [7]); 28% in experiment [2] (setting [8]); 25.8% in experiment [2] (at 50.0 µM). The growth inhibition in experiment [3] (setting [7]) was 2%; in experiment [3] (setting [8]) it was 78% (active); in experiment [3] (at 50.0 µM), 69%; in experiment [4] (setting [7]), 8%; in experiment [4] (setting [8]), 26%; in experiment [4] (at 50.0 µM), 1.5%. The growth inhibition in experiment [5] (setting [7]) was -10%; in experiment [5] (setting [8]), 37%; in experiment [5] (at 50.0 µM), -3.6%; in experiment [6] (setting [7]), 9%; in experiment [6] (setting [8]), 86% (active); in experiment [6] (at 50.0 µM), 76.3% (active).

For `CCOC1(OCC)C(C)C(c2ccccc2)C(c2ccccc2)C1C` (stereo not given), the growth inhibition is -3% in experiment [1] (setting [7]); -1% in experiment [1] (setting [8]); 79.3% (active) in experiment [1] (at 50.0 µM); -6% in experiment [2] (setting [7]); -4% in experiment [2] (setting [8]); 98.8% (active) in experiment [2] (at 50.0 µM). Further, the growth inhibition in experiment [3] (setting [7]) is -8%; in experiment [3] (setting [8]), 13%; in experiment [3] (at 50.0 µM) it was 8.1%; in experiment [4] (setting [7]), -4%; in experiment [4] (setting [8]), -2%; in experiment [4] (at 50.0 µM) it was 98.5% (active). Besides, the growth inhibition is -8% in experiment [5] (setting [7]); -5% in experiment [5] (setting [8]); 99% (active) in experiment [5] (at 50.0 µM); -9% in experiment [6] (setting [7]); 9% in experiment [6] (setting [8]); 98.7% (active) in experiment [6] (at 50.0 µM).

On to `Fc1ccccc1CN1COc2c(cc(Cl)c3cccnc23)C1`, for which the growth inhibition in experiment [1] (setting [7]) was 11%; in experiment [1] (setting [8]), 71% (active); in experiment [1] (at 50.0 µM) it was 99% (active); in experiment [2] (setting [7]), -1%; in experiment [2] (setting [8]), 43%; in experiment [2] (at 50.0 µM), 99.4% (active). Besides, the growth inhibition in experiment [3] (setting [7]) was 2%; in experiment [3] (setting [8]), 98% (active); in experiment [3] (at 50.0 µM), 99.5% (active); in experiment [4] (setting [7]), 1%; in experiment [4] (setting [8]), 98% (active); in experiment [4] (at 50.0 µM), 99.1% (active). Further, the growth inhibition in experiment [5] (setting [7]) was -11%; in experiment [5] (setting [8]), 99% (active); in experiment [5] (at 50.0 µM), 99.2% (active); in experiment [6] (setting [7]), 5%; in experiment [6] (setting [8]), 98% (active); in experiment [6] (at 50.0 µM), 99.3% (active).
